PAD4 FP inh – human PAD4 inhibitors, primary screen, biochemical, fluorescence polarization, 1536-well format; AID 485272, 2010; Protein-arginine deiminase type-4 (Homo sapiens), Q9UM07; inhibition, % at 6.36 µM; 330,000 compounds, 0.41% hits; recombinant PAD4, RCA probe fluorescence polarization;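 active = percent inhibition above a cutoff equal to the mean of all tested compounds plus 3 SD, cut at about 15% in these data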
Fam108B counter – mouse Fam108B serine hydrolase inhibitors, primary screen, counter-screen for RBBP9 inhibitor project, biochemical, fluorescence polarization; recombinant Fam108B, FP-Rh probe fluorescence polarization; inhibition, % at 9.51 µM; 300,000 compounds, 0.33% hits;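 active = inhibition above the screen mean inhibition plus 3 SD, computed separately per campaign, cut at about 18% in these data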;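 note: inhibitors lower polarization as less probe binds the enzyme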
GSTO1 counter – inhibitors of recombinant GSTO1, primary screen, counter-screen for RBBP9 inhibitor project, biochemical, fluorescence polarization; Glutathione S-transferase omega-1 (Homo sapiens), P78417; inhibition, % at 5.96 µM; 300,000 compounds, 1.1% hits; activity-based probe fluorescence polarization; AID 1974, 2009;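 active = inhibition above the campaign mean inhibition plus 3 SD, cut at about 35% in these data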
PME-1 primary – PME-1 inhibitors via competitive probe labeling, primary screen, biochemical, fluorescence polarization, FP-Rh probe, HTS; recombinant PME-1; inhibition, % at 5.9 µM; 320,000 compounds, 0.53% hits;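 active = inhibition above the campaign mean of all compounds plus 3 SD, cut at about 26% in these data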;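 note: competitive labeling of PME-1 active site by serine hydrolase directed probe; inhibitors block probe labeling so polarization falls and inhibition rises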
LYPLA1 counter – LYPLA1 inhibitors, primary screen, counter-screen for PME1 inhibitor project, biochemical, fluorescence polarization, FP-Rh probe ABPP. Acyl-protein thioesterase 1 (Homo sapiens), O75608. 320,000 compounds, 0.16% hits. recombinant LYPLA1. inhibition, % at 5.9 µM. AID 2174, 2009;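 active = inhibition above the mean of all tested compounds plus 3 SD, set per campaign, cut at about 14% in these data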;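 note: inhibitors block serine hydrolase probe labeling of LYPLA1 so polarization falls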
Target sequence (O75608 whole entry, looked up): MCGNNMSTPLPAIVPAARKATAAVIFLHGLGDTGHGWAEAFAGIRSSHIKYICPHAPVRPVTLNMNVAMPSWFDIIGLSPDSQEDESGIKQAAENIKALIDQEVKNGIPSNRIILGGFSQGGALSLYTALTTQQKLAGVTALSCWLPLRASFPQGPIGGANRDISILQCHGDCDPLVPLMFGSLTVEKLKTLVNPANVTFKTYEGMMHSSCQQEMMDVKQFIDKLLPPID
LYPLA2 inh – LYPLA2 inhibitors, primary screen, counter-screen for PME1 inhibitor project, biochemical, fluorescence polarization, FP-Rh probe ABPP | Acyl-protein thioesterase 2 (Homo sapiens), O95372 | 320,000 compounds, 0.38% hits | recombinant LYPLA2 | inhibition, % at 5.9 µM | AID 2177, 2009;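 active = inhibition above the screen-wide mean plus 3 SD, limit set per campaign, cut at about 26% in these data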
Target sequence (O95372 whole entry, looked up): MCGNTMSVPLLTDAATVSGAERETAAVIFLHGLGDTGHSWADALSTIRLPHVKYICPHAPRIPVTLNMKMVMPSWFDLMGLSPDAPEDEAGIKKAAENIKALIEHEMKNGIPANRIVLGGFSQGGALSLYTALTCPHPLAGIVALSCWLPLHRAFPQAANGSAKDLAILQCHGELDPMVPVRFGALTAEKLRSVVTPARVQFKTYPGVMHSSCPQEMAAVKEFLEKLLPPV
PAD4 confirm – human PAD4 inhibitors, confirmation, biochemical, fluorescence polarization; shares compounds with PAD4 FP inh; recombinant PAD4, RCA probe fluorescence polarization; inhibition, % at 6.36 µM; 1,200 compounds, 28% hits;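 active = mean inhibition across replicates above the hit cutoff set by the earlier primary screen, cut at about 15% in these data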;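 note: inhibitors block active-site labeling by the probe so polarization falls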
A number is an active result; – = inactive; · = not tested or not shown. A selection: hits, their analogues and other compounds. The true share with any hit is near 1.8%.

SMILES	PAD4 FP inh	Fam108B counter	GSTO1 counter	PME-1 primary	LYPLA1 counter	LYPLA2 inh	PAD4 confirm
COCCCN(C(=O)c1ccccc1F)c1nc(-c2ccc(OC)cc2)cs1	–	–	–	–	–	–	·
O=C(CSc1nnc(-c2ccco2)n1Cc1ccccc1)c1ccccc1	–	–	–	–	–	–	·
CCOC(=S)SCC(=O)Nc1nc(-c2ccccc2)cs1	25	–	–	–	–	–	25
O=C(O)[C@H](Cc1ccccc1)NC(=O)N1CCC(Cc2ccccc2)CC1	42	–	–	–	–	–	–
O=C1NCCOC(=O)[C@@H](Cc2ccc(F)cc2)C/C=C\C[C@@H]1CC(=O)N(CCO)Cc1ccccc1	20	·	·	·	·	·	–
CCOC(=O)[C@H]1[C@H]2COc3cc(OC)ccc3[C@@H]2N2C(=O)c3cc(C)ccc3NC(=O)[C@@]12C	16	–	–	–	–	–	–
COc1cc(C2C(C#N)=C(N)Oc3n[nH]c(-c4cccnc4)c32)cc(Br)c1O (stereo not drawn)	21	–	–	–	–	–	–
Cc1[nH]n(-c2ccccc2)c(=O)c1C(c1ccccc1[N+](=O)[O-])C(C#N)C#N (stereo not drawn)	22	–	–	–	–	–	–
O=C(Nc1ccc([N+](=O)[O-])cc1)N1CCN(C(=O)C2CCCO2)CC1 (stereo not drawn)	–	–	–	–	–	–	·
CC(=O)c1c(C)oc2ccc(NS(=O)(=O)c3ccc(O)c(C(=O)O)c3)cc12	–	–	–	–	–	–	·
COc1cc(C(F)(F)F)c(C(=O)NCc2cccc(Cl)c2)cn1	–	–	–	–	–	–	·
CCOC(=O)c1c(C)n(-c2ccccc2)c2ccc(OCCN(C)C)cc12	–	–	–	–	–	–	·
CCCCc1ccc(-c2c(C#N)c(N)nc3c2CCCC3)s1	36	–	–	–	–	–	–
Cc1ccc(S(=O)(=O)NC(=O)Nc2ccc(N(C)C)cc2)cc1	28	–	87	–	–	–	–
C[C@H](NC(=O)N1CCn2c1nc1ccccc12)C(=O)NCc1ccc2c(c1)OCO2	–	–	–	–	–	–	·
O=C(O)c1ccccc1NS(=O)(=O)c1cccc(C(F)(F)F)c1	–	–	–	–	–	–	·
O=C(O)CSCC(=O)Nc1ccc(-c2nc3ccccc3s2)cc1	30	–	–	–	–	–	31
CCc1ccc(/C=N/n2c(COc3ccccc3)n[nH]c2=S)cc1	32	–	–	–	–	–	–
CN(CC(=O)Nc1ccc(Cl)cc1F)C1=NS(=O)(=O)c2ccccc21	–	·	·	·	·	·	·
C[C@@H](NC(=O)[C@@H]1Cc2ccccc2CN1C(=O)OC(C)(C)C)C(=O)NC1CCCCC1	–	–	–	–	–	–	·
Cc1ccc(S(=O)(=O)Nc2ccc3oc(=O)sc3c2)c(C)c1	22	–	–	–	–	–	–
O=C1CC(Nc2ccc(N3CCOCC3)cc2)C(=O)N1Cc1ccccc1 (stereo not drawn)	35	–	–	–	–	–	–
CC/C(=C\C(=O)c1ccncc1)Nc1ccc(O)cc1	77	–	–	–	–	–	–
Cc1cc2cc(CN3C(=O)c4ccccc4C3=O)ccc2n1C	16	–	–	–	–	–	–
COc1ccc(NC(=O)CCS(=O)(=O)c2ccc(OC)cc2)cc1	20	–	–	–	–	–	–
SMILES	PAD4 FP inh	Fam108B counter	GSTO1 counter	PME-1 primary	LYPLA1 counter	LYPLA2 inh	PAD4 confirm
NC(=O)c1ccc(-n2nnnc2SCC(=O)Nc2ccccc2-c2ccccc2)cc1	16	–	–	–	–	–	–
CS(=O)(=O)Cc1ccc(C(=O)NC2CCSc3ccccc32)cc1 (stereo not drawn)	–	–	–	–	–	–	·
Clc1ccc(-c2ccc(C=Nc3ccc(N4CCOCC4)cc3)o2)cc1	31	–	–	–	–	–	–
COC(=O)c1sccc1NC(=O)c1ccc(OC)cc1OC	25	–	–	–	–	–	–
O=C(CSc1nncc2ccccc12)N1CCCCC1	17	–	–	–	–	–	–
CCC(Oc1ccc(C)cc1)C(=O)Nc1ccccc1C(=O)N1CCOCC1 (stereo not drawn)	–	–	–	–	–	–	·
Nn1c(SCC(=O)Nc2nc3ccccc3s2)nncc1=O	22	–	–	–	–	–	39
O=C(Nc1ccc(Br)cc1)c1cc(-c2ccncc2)nc2ccccc12	–	·	·	·	·	·	·
Cc1ccc(S(=O)(=O)N(C)CC(=O)Nc2nc3ccccc3s2)cc1	–	–	–	–	–	–	·
Nn1c(-c2ccc(F)cc2)nc2ccccc2c1=O	–	–	–	–	–	–	·
Cc1cccc(C(=O)O/N=C(\N)Cc2cccc3ccccc23)c1	34	–	–	–	–	–	–
Cc1cc(=O)[nH]c(NN)n1	16	–	–	–	–	–	–
CC(C)N(Cc1ccccc1)S(=O)(=O)c1cccs1	–	–	–	–	–	–	·
CCN(CC)C(=O)CSc1nnc(-c2ccccc2)c(-c2ccccc2)n1	15	–	–	–	–	–	–
O=C(O/N=C\c1ccc(N2CCCCC2)c([N+](=O)[O-])c1)c1cccc(C(F)(F)F)c1	–	–	–	–	–	–	·
Cc1cc(-n2c(C)cc(C(=O)COc3ccc(Cl)cc3C(N)=O)c2C)no1	–	·	·	·	·	·	·
CCN1CC2=C(OC(N)=C(C#N)C2c2ccccc2)/C(=C\c2ccccc2)C1 (stereo not drawn)	24	–	–	–	–	–	19
Cc1nn(-c2ccccc2)c2c1C(c1ccccc1)C(C#N)=C(N)O2 (stereo not drawn)	61	–	37	–	–	–	–
COc1ccc(-c2[nH]ncc2C=O)cc1	–	–	–	–	–	–	·
COC(=O)CCCC1=CC2=CC(=O)C(C)(OC(=O)c3cccs3)C(=O)C2=CN1CCc1ccccn1 (stereo not drawn)	17	–	–	–	–	–	–
